# According to PubChem BioAssay:
# Calls of active or inactive are those of the source.
# How the values were obtained:
# [1] = small molecules captured by biotinylated probe aFSTL3 – biochemical, small-molecule microarray, fluorescence 635/667, stem cell growth factor project, primary screen (AID 1064); conditions: higher = more signal;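 further: measures binding of the biotinylated anti-FSTL3 antibody to printed compounds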
# [2] = binders from COS7 lysate, DM2A8 probe, primary screen, torsin A project, cell lysate, small-molecule microarray, fluorescence 635/667 (AID 1065); conditions: higher = more signal, COS7 lysate expressing mutant human TOR1A
# [3] = small molecules captured by biotinylated probe aFGF2 – biochemical, small-molecule microarray, fluorescence 635/667, stem cell growth factor project, primary screen (AID 1067); conditions: higher = more signal;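 further: measures binding of biotinylated aFGF2 protein to printed compounds on slides; z-score merges feature fluorescence and signal-to-noise across triplicate slides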
# [4] = small molecules captured by biotinylated probe aFGF10 – biochemical, small-molecule microarray, fluorescence 635/667, stem cell growth factor project, primary screen (AID 1071); conditions: higher = more signal;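 further: score merges 667 nm spot intensity and signal to noise from triplicate slides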
# [5] = molecular target: Neurogenic locus notch homolog protein 2 (Homo sapiens) (UniProt Q04721); experiment: small molecules binding Notch2 protein – biochemical, small-molecule microarray, 635 nm fluorescence, stem cell growth factors, primary screen (AID 1073); conditions: higher = more signal
# Chain of Neurogenic locus notch homolog protein 2 (Homo sapiens) (Q04721 whole entry, looked up, canonical isoform): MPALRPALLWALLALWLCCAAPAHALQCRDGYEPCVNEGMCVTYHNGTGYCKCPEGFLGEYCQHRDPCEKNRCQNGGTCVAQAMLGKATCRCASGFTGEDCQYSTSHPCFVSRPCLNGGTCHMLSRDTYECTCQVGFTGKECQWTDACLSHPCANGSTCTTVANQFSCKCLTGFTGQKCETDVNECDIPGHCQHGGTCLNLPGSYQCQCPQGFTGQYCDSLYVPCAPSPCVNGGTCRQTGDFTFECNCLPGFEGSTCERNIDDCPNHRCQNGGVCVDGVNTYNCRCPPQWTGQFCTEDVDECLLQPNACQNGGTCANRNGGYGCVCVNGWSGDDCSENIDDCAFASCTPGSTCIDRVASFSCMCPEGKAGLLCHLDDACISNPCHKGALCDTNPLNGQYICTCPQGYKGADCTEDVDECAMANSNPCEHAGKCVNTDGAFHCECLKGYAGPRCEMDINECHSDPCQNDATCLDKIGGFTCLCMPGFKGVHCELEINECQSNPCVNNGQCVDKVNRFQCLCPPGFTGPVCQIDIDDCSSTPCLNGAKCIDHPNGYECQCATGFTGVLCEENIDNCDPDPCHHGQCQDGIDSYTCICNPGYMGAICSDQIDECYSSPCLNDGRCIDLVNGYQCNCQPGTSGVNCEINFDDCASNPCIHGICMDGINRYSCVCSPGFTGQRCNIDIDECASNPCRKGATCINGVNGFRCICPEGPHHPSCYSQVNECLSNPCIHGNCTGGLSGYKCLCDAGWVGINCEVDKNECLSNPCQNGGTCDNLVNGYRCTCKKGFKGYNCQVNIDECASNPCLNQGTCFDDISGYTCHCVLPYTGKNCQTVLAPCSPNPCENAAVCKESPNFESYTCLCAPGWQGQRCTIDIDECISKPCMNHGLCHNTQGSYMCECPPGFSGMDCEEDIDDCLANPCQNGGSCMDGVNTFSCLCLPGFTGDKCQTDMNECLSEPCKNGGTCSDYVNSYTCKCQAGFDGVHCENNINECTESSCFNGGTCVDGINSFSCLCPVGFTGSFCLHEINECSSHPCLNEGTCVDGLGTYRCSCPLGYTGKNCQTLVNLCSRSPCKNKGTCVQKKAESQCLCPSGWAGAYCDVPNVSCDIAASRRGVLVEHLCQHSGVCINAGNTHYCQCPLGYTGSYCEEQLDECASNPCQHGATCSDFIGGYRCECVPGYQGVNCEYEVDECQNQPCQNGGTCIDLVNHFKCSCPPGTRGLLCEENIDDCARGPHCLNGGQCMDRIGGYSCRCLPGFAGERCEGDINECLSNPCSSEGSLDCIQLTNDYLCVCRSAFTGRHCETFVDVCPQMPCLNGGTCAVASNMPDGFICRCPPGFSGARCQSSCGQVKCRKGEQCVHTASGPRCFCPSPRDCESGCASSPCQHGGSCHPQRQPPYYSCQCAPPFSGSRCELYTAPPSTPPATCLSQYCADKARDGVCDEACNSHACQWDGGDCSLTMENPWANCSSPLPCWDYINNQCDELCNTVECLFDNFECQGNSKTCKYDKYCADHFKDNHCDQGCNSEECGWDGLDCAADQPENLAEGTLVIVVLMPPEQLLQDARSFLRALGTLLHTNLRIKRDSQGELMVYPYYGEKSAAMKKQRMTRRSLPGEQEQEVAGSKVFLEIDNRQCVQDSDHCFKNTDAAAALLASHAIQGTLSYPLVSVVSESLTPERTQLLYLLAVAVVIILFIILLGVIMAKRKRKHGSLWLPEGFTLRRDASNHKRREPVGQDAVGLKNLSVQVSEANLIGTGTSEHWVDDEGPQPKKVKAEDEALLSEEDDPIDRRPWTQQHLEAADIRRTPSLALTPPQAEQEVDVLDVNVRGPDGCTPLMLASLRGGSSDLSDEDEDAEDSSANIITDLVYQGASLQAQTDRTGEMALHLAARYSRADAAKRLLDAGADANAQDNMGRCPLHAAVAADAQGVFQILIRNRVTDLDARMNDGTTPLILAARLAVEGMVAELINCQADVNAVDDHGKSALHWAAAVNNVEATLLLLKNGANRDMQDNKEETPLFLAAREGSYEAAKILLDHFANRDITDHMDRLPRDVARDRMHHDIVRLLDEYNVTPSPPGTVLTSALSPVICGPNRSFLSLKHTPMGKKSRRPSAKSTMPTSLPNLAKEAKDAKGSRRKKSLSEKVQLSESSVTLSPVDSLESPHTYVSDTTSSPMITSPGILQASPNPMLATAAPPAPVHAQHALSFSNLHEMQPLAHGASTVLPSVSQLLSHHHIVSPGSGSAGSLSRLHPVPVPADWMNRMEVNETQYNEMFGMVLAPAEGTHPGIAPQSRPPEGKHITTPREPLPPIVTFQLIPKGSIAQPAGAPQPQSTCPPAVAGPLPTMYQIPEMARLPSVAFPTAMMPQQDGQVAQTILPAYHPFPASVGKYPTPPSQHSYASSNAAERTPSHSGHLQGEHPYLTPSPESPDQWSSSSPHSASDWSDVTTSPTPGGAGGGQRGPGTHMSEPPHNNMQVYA
# [6] = molecular target: Pro-neuregulin-1, membrane-bound isoform (Homo sapiens) (UniProt Q02297); experiment: small molecules binding neuregulin-1 protein – biochemical, small-molecule microarray, fluorescence 635/667, psychiatric disease protein project, primary screen (AID 1075); conditions: NRG1 binding, 635 nm fluorescence, higher = more signal;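 further: score combines 667 nm spot fluorescence with signal to noise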
# Chain of Pro-neuregulin-1, membrane-bound isoform (Homo sapiens) (Q02297 whole entry, looked up, the tested form may be a part, canonical isoform): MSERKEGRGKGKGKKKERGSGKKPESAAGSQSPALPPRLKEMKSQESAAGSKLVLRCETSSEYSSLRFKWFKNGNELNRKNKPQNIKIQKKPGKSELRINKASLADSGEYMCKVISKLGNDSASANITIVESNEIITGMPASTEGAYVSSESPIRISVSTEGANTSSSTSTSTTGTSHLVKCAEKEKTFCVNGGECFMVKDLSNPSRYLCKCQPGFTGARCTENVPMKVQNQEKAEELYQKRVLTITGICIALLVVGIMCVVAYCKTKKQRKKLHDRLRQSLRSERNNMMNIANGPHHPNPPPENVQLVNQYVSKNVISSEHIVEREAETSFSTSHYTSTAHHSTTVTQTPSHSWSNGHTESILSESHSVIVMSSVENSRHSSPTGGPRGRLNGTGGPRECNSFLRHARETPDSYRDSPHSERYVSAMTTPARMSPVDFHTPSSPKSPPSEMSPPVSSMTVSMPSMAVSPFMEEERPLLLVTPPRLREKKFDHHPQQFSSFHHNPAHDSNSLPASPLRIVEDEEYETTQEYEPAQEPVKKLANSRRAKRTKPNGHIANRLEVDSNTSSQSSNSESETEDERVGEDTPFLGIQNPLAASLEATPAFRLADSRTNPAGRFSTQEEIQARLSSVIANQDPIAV
# [7] = test system: Neuregulin-1 EGF-like domain; experiment: small molecules binding NRG1 EGF domain – biochemical, small-molecule microarray, 635 nm fluorescence, primary screen (AID 1081); conditions: higher = more signal;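 further: binding of the protein to compounds printed on small-molecule microarray slides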
# [8] = FRG1 expression reporter modulators in myotubes – cell-based, C2C12 myotubes, firefly/Renilla luciferase, luminescence, FRG1 inhibition for FSHD, primary screen (AID 1084); conditions: FRG1 promoter luciferase, higher = more signal, called active from +8 up or from −8 down
# [9] = small molecules captured by biotinylated probe aFST – biochemical, small-molecule microarray, fluorescence 635/667, stem cell growth factor project, primary screen (AID 1086); conditions: higher = more signal;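 further: score merges 667 nm fluorescence with signal-to-noise of each printed compound spot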
# [10] = binders of probe aHhip on microarray, primary screen, stem cell growth factor project, biochemical, small-molecule microarray, fluorescence 635/667 (AID 1087); conditions: higher = more signal;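 further: score merges spot fluorescence at 667nm with spot signal to noise ratio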
# [11] = test system: PRMT1 (protein arginine N-methyltransferase 1); experiment: small molecules binding arginine methyltransferase PRMT1 – biochemical, small-molecule microarray, 635 nm fluorescence, primary screen (AID 1088); conditions: higher = more signal;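 further: binding of Prmt1 protein to compounds spotted on small-molecule microarray slides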
# [12] = growth effects on S. cerevisiae YJM789 – YJM789 clinical isolate, OD600, 24 h, basal, primary screen (AID 1089); conditions: higher = more signal, called active from +8 up or from −8 down;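 further: growth of clinical yeast isolate S. cerevisiae YJM 789 seeded 1000 cells per well; test concentration not given here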
# [13] = S. pombe growth modifiers, basal conditions – strain 972, OD600, 24 h, no modulator, primary screen (AID 1090);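 further: basal condition with compound alone and no growth modifier present; test concentration not given here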; conditions: S. pombe 972 growth, higher = more signal, called active from +8 up or from −8 down
# [14] = budding yeast growth modifiers under rapamycin – strain BY4716, OD600, 96 h, primary screen (AID 1091); further: test concentration not given here; conditions: S. cerevisiae BY4716 + rapamycin, higher = more signal, called active from +8 up or from −8 down
# [15] = molecular target: Torsin-1A-interacting protein 2 (Homo sapiens) (UniProt Q8NFQ8); experiment: small molecules binding lysate-expressed LULL1 – cell lysate, human LULL1 lysate, 635/667 nm fluorescence, primary screen (AID 1092); conditions: small-molecule microarray, hLULL1 lysate binding, 635 nm fluorescence; higher = more signal;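 further: probe is lysate of COS7 cells overexpressing human LULL1; score merges per-feature 667 nm fluorescence with signal-to-noise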
# Chain of Torsin-1A-interacting protein 2 (Homo sapiens) (Q8NFQ8 whole entry, looked up): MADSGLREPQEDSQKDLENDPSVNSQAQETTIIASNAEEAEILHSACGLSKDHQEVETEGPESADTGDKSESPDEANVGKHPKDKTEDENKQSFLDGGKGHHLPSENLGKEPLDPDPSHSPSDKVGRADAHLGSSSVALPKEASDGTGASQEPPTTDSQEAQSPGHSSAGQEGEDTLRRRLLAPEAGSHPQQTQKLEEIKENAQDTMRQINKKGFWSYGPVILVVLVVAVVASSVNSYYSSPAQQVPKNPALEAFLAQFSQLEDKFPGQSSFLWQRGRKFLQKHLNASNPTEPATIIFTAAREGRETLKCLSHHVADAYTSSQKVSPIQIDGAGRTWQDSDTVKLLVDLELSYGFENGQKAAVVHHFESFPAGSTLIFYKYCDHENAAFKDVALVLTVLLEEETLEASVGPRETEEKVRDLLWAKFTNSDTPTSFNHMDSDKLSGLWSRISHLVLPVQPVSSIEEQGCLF
# [16] = optical density change of DRC41 E. coli – strain DRC41, OD650, 24 h, E. coli filamentation project, primary screen (AID 1093);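 further: MC1000 strain lacking acrAB efflux and sulA so SOS filamentation is blocked; test concentration not given here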; conditions: E. coli DRC41 growth, higher = more signal, called active from +8 up or from −8 down
# [17] = probe aLefty2 binding to arrayed compounds – biochemical, biotinylated probe, 635/667 nm fluorescence, primary screen (AID 1094); conditions: small-molecule microarray, higher = more signal;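 further: score merges spot fluorescence near 667 nm with spot signal-to-noise ratio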
# [18] = test system: Noggin (protein binding on small-molecule microarray); experiment: small molecules binding Noggin protein – biochemical, 635/667 nm fluorescence, primary screen (AID 1095); conditions: 635 nm fluorescence, higher = more signal;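 further: score merges 667 nm feature fluorescence with signal to noise over triplicate slides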
# [19] = molecular target: Neurogenic locus notch homolog protein 3 (Homo sapiens) (UniProt Q9UM47); experiment: small molecules binding NOTCH3 protein – biochemical, 635/667 nm fluorescence, primary screen (AID 1096); conditions: small-molecule microarray, 635 nm fluorescence, higher = more signal
# [20] = probe aEGFR binding to arrayed compounds – biochemical, biotinylated probe, 635/667 nm fluorescence, primary screen (AID 1097); conditions: small-molecule microarray, higher = more signal;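 further: probe is a biotinylated anti-EGFR antibody binding compounds printed on slides; score combines fluorescence near 667 nm and signal to noise of each spot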
Compound,composite z-score [1],composite z-score [2],composite z-score [3],composite z-score [4],composite z-score [5],composite z-score [6],composite z-score [7],z-score [8],composite z-score [9],composite z-score [10],composite z-score [11],z-score [12],z-score [13],z-score [14],composite z-score [15],z-score [16],composite z-score [17],composite z-score [18],composite z-score [19],composite z-score [20]
CCCCO[C@H]1C[C@H]2C(Br)=C[C@@]1(CO)C(=O)[C@]21CO1,-0.599,0.407,-0.0785,-0.367,-0.0029,-0.534,-0.802,0.715 (inactive),0.162,-0.156,0.638,-1.48 (inactive),-2.1 (inactive),-1.29 (inactive),-0.0735,2.62 (inactive),-0.341,0.648,0.237,-0.109
C=CCc1cccc([C@H]2N[C@H](C(=O)O)CC[C@@H]2C)c1,-0.746,0.604,-0.221,0.502,-0.441,-0.0316,0.519,-0.204 (inactive),-0.099,0.122,0.453,0.468 (inactive),0.0843 (inactive),2.04 (inactive),-0.0584,0.271 (inactive),-0.203,1.17,0.245,-0.0828
C=C(COC)/C(=C/C[C@@H](OC(C)=O)c1cccc(OCCO)c1)c1cc(C(=O)OC)ccc1OC,0.0462,0.361,-0.103,0.396,-0.0821,-0.582,0.597,-0.637 (inactive),0.105,0.0274,0.602,0.036 (inactive),-1.11 (inactive),-1.03 (inactive),0.228,1.09 (inactive),0.0116,1.56,0.493,-0.15
CC(=O)NCCCC[C@@H]1NC(=O)[C@@H]2C[C@H](C(=O)NCc3ccc(F)cc3)[C@H](c3cccc(OCCO)c3)N2C1=O,0.617,-0.0522,-0.0038,0.107,-0.417,1.39,1.36,0.967 (inactive),-0.205,-0.0237,0.631,0.592 (inactive),0.16 (inactive),0.205 (inactive),2.43,0.496 (inactive),0.207,0.584,-0.515,-0.0953
Cc1ccc(S[C@]2(C(=O)NCCCN(C)C)CC(=O)N(Cc3ccccc3)[C@@H]2c2ccc(CO)cc2I)cc1,1.04,-1.08,-0.0785,-0.244,-0.189,1.39,0.727,-0.463 (inactive),1.04,-0.427,0.25,-1.87 (inactive),-4.8 (inactive),0.768 (inactive),2.68,-0.563 (inactive),0.373,-0.869,-0.723,-0.13
CCCC[C@@H]1C[C@H]1[C@@H](NC(=O)c1ccccc1)c1ccccc1C(F)(F)F,0.135,0.281,0.149,0.189,1.13,1.97,0.828,0.822 (inactive),0.819,-0.189,1.03,0.261 (inactive),0.367 (inactive),0.0237 (inactive),3.38,0.151 (inactive),0.198,0.0984,0.961,-0.123
COc1ccc([Si](C)(C)[C@H]2[C@H](CC(=O)N3Cc4ccccc4C[C@H]3CO)O[C@@]3(C(=O)N(Cc4cccc(N5CCOC5=O)c4)c4ccccc43)[C@@H]2C)cc1,0.0766,0.882,-0.128,0.157,0.123,0.676,0.95,-2.72 (inactive),0.158,-0.264,1.34,-0.541 (inactive),0.319 (inactive),0.18 (inactive),0.662,1.4 (inactive),0.0939,1.22,0.932,-0.0169
CO[C@@H]1COC(=O)[C@H](C)NC(=O)CC=C[C@@H](C)[C@H](NS(=O)(=O)c2ccc(C)cc2)COC(=O)CC=C[C@@H]1C,-0.402,-0.0613,-0.0891,0.117,0.156,-0.32,-0.144,-0.364 (inactive),-0.181,-0.388,-0.844,0.79 (inactive),-0.0181 (inactive),0.256 (inactive),-0.382,0.452 (inactive),-0.207,-0.0396,-0.693,-0.211
C[C@H]1COC(=O)[C@H](Cc2ccccc2)NC(=O)[C@@H](C)COC(=O)[C@H](Cc2ccccc2)NC1=O,-0.275,0.381,-0.136,0.718,0.694,0.815,1.11,-1.06 (inactive),0.0531,-0.0994,1.57,-0.743 (inactive),-1.27 (inactive),-0.278 (inactive),1.92,-0.208 (inactive),-0.243,0.996,1.13,-0.0781
COc1cccc([C@@H]2[C@@H](C)CC[C@H]3C(=O)N(C)[C@@H](C(C)C)C(=O)N23)c1,-0.413,0.353,-0.174,0.391,0.188,0.0253,0.475,0.056 (inactive),-0.0409,0.154,-0.652,-0.0534 (inactive),-0.719 (inactive),0.369 (inactive),0.21,0.652 (inactive),-0.0113,0.375,0.374,-0.111
